Measured values as given in ChEMBL document CHEMBL3988442, “University of Dundee, Small-Polar-MMV Screening Library” (2021).

Biological target: T1, Methionyl-tRNA synthetase, putative (Leishmania donovani (strain BPK282A1)) (UniProt E9BF75)
T1 sequence (whole entry): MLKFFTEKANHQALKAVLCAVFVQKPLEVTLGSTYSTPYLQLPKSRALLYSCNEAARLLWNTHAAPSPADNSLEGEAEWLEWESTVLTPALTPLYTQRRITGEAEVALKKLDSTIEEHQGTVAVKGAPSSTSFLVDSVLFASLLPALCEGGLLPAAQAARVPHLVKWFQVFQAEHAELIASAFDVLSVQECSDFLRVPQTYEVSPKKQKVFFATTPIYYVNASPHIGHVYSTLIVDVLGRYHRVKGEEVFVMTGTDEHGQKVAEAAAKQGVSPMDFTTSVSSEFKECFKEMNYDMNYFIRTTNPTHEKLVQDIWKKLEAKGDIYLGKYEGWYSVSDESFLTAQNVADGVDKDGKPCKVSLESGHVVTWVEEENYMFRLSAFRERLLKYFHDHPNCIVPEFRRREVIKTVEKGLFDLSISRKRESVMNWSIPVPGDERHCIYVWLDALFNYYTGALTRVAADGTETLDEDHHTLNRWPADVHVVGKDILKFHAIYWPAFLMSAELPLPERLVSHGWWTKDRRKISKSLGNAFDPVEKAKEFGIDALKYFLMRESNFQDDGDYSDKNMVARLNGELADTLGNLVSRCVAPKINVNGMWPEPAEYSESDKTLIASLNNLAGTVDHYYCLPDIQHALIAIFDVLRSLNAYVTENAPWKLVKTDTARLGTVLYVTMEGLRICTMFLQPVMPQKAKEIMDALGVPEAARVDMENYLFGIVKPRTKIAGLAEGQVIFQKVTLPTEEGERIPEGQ
Assay: Leishmania donovani Methionine tRNA synthetase (LdMetRS):v7. Dose response assay
Format: functional
Design: conc 80 nM, time 150 minutes

## CCc1nc(NCCCN(C)C)c2cc(CC)sc2n1
MAX_EFFECT 9.547738693
  PXC50: < 4
MAX_EFFECT 12.53071253
  PXC50: < 4

## CC(C)C[C@H](N)COc1ccccc1-c1ccccn1
MAX_EFFECT 10.44776119
  PXC50: < 4
MAX_EFFECT 11.38716356
  PXC50: < 4

## CC(=O)N1CCN(c2ccc3ncc(-c4ccc5onc(N)c5c4)n3n2)CC1
MAX_EFFECT 15.77608142
  PXC50: < 4
MAX_EFFECT 16.66666667
  PXC50: < 4

## Nc1noc2ccc(-c3cnc4ccc(Cl)nn34)cc12
MAX_EFFECT 1.526717557
  PXC50: < 4
MAX_EFFECT 4.824561404
  PXC50: < 4

## Cn1ccnc1CN1CCC(F)(F)C2(CCN(c3cccnc3)C2)C1 (stereo not given)
MAX_EFFECT 9.719626168
  PXC50: < 4
MAX_EFFECT 11.33786848
  PXC50: < 4

## Cc1nc(N2CCN(C3CCOCC3)CC2)c2ccsc2n1
MAX_EFFECT 2.659574468
  PXC50: < 4
MAX_EFFECT 4.663212435
  PXC50: < 4

## Nc1noc2ccc(-c3cnc4ccc(NC5CC5)nn34)cc12
MAX_EFFECT 22.39185751
  PXC50: < 4
MAX_EFFECT 25.87719298
  PXC50: < 4

## Nc1noc2ccc(-c3cnc4ccc(NCCN5CCOCC5)nn34)cc12
MAX_EFFECT -0.438596491
  PXC50: < 4
MAX_EFFECT -1.041666667
  PXC50: < 4

## CN(CCO)c1nc(-c2cccs2)nc2sc3c(c12)CCCC3
MAX_EFFECT 31.46666667
  PXC50: < 4
MAX_EFFECT 36.50793651
  PXC50: < 4

## CNc1nc(C)nc(N2CCc3cc(C(=O)NCc4ccc(-c5nccn5C)cc4Cl)ccc32)n1
MAX_EFFECT 28.67132867
  PXC50: < 4
MAX_EFFECT 30.23255814
  PXC50: < 4

## COC(=O)c1sc2nc(C)nc(NCc3cccnc3)c2c1C
MAX_EFFECT 10.38251366
  PXC50: < 4
MAX_EFFECT 11.22994652
  PXC50: < 4

## Cc1nc(O)cc(C2CCN(c3nc(C)nc4sccc34)CC2)n1
MAX_EFFECT 2.659574468
  PXC50: < 4
MAX_EFFECT 5.699481865
  PXC50: < 4

## Cc1nc(N2CCN(CCO)CC2)c2c(-c3ccccc3)csc2n1
MAX_EFFECT 6.12244898
  PXC50: < 4
MAX_EFFECT 9.848484848
  PXC50: < 4

## Cc1cc(C(=O)NC2CCCC2)cn2c(N3CCN(S(C)(=O)=O)CC3)ccc12
BOTTOM 3.715191159, HILLSLOPE 1.052339001, MAX_EFFECT 54.38596491, TOP 65.94212945
  PXC50: 4.67
MAX_EFFECT 46.875
  PXC50: < 4

## CC1CCN(c2nc3c(c(C(F)(F)F)n2)CCCCC3)CC1
MAX_EFFECT 8.396946565
  PXC50: < 4
MAX_EFFECT 11.83879093
  PXC50: < 4

## O=C(NCC1(O)CCC(F)(F)CC1)c1cc(=O)c2cc(F)cc(O)c2o1
MAX_EFFECT 4.030710173
  PXC50: < 4
MAX_EFFECT 10.04784689
  PXC50: < 4

## CCc1nc(N2CCCC2C(=O)O)c2c3c(sc2n1)CCC3 (stereo not given)
MAX_EFFECT 9.836065574
  PXC50: < 4
MAX_EFFECT 11.76470588
  PXC50: < 4

## Cc1cc(C)n(-c2nc(NCC(C)(C)O)c3c4c(sc3n2)CCCC4)n1
MAX_EFFECT 11.97916667
  PXC50: < 4
MAX_EFFECT 40.35087719
  PXC50: < 4

## Cc1nc(N(Cc2ccncc2)CC2CCCO2)c2ccsc2n1 (stereo not given)
MAX_EFFECT 13.31592689
  PXC50: < 4
MAX_EFFECT 17.75456919
  PXC50: < 4

## Nc1noc2ccc(-c3cnc4ccc(NCc5cccnc5)nn34)cc12
MAX_EFFECT 15.26717557
  PXC50: < 4
MAX_EFFECT 15.78947368
  PXC50: < 4

## Cc1nc(N(C)Cc2cccnc2)c2c(C)c(C)sc2n1
MAX_EFFECT 19.78609626
  PXC50: < 4
MAX_EFFECT 20.76502732
  PXC50: < 4

## O=C(NCC1(O)CCCCC1)c1cc(=O)c2ccc(F)c(O)c2o1
MAX_EFFECT 5.582137161
  PXC50: < 4
MAX_EFFECT 7.485604607
  PXC50: < 4

## Cc1nc(NC(C)C(=O)O)c2c3c(sc2n1)CCCC3 (stereo not given)
MAX_EFFECT 7.035175879
  PXC50: < 4
MAX_EFFECT 8.5995086
  PXC50: < 4

## Cc1nc(N2CCN(c3ccccc3O)CC2)c2c3c(sc2n1)CCC3
BOTTOM -0.0879, HILLSLOPE 1.043556985, MAX_EFFECT 58.82352941, TOP 100.0
  PXC50: 4.16
BOTTOM -4.305210646, HILLSLOPE 1.068745934, MAX_EFFECT 61.20218579, TOP 100.0
  PXC50: 4.17

## Cc1cc(Br)sc1CNCCCNc1cc(=O)c2ccccc2[nH]1
BOTTOM 0.0, HILLSLOPE 1.706331743, MAX_EFFECT 106.0465116, TOP 103.2080248
  PXC50: 6.25
BOTTOM 0.0, HILLSLOPE 2.906661209, MAX_EFFECT 104.1958042, TOP 102.1210588
  PXC50: 6.14

## Cc1sc2nc(CN(C)Cc3ccc(C(F)(F)F)cc3)nc(N)c2c1C
MAX_EFFECT 10.05291005
  PXC50: < 4
MAX_EFFECT 12.8
  PXC50: < 4

## CN(C)CCNC(=O)c1ccc2ccc(N3CCN(S(C)(=O)=O)CC3)n2c1
BOTTOM 0.033, HILLSLOPE 2.605738827, MAX_EFFECT 55.98086124, TOP 56.52145989
  PXC50: 4.84
BOTTOM -2.072944034, HILLSLOPE 2.61914663, MAX_EFFECT 60.32906764, TOP 62.06864911
  PXC50: 4.75

## CN(C(=O)c1ccc2ccc(N3CCN(S(C)(=O)=O)CC3)n2c1)C1CCCC1
BOTTOM 0.289643944, HILLSLOPE 2.293493597, MAX_EFFECT 58.37320574, TOP 59.73308371
  PXC50: 5.01
BOTTOM 8.176661161, HILLSLOPE 2.054643886, MAX_EFFECT 62.15722121, TOP 64.55497205
  PXC50: 4.82

## COCCNC(=O)c1ccc2ccc(N3CCN(S(C)(=O)=O)CC3)n2c1
BOTTOM 1.198316498, HILLSLOPE 2.008751015, MAX_EFFECT 51.91956124, TOP 53.93938429
  PXC50: 4.75
MAX_EFFECT 47.36842105
  PXC50: < 4

## CS(=O)(=O)N1CCN(c2ccc3ccc(C(=O)NC4CCOCC4)cn23)CC1
BOTTOM 2.519402955, HILLSLOPE 2.221498876, MAX_EFFECT 53.88127854, TOP 54.22998304
  PXC50: 4.8
BOTTOM -4.408166057, HILLSLOPE 3.645653811, MAX_EFFECT 56.79245283, TOP 54.33837105
  PXC50: 4.78

## Cc1nc(N2CCCC(N)CC2)c2ccsc2n1 (stereo not given)
MAX_EFFECT 0.0
  PXC50: < 4
MAX_EFFECT 3.10880829
  PXC50: < 4

## O=C(NCC1CCCCC1)c1cc(=O)c2cc(O)ccc2o1
MAX_EFFECT 0.575815739
  PXC50: < 4
MAX_EFFECT 4.306220096
  PXC50: < 4

## CCN1CCN(c2nc(-c3cccnc3)nc3sc(C)cc23)CC1
MAX_EFFECT 2.18579235
  PXC50: < 4
MAX_EFFECT -3.20855615
  PXC50: < 4

## FC1(F)CCN(Cc2ccccn2)CC12CCN(c1ncccn1)C2 (stereo not given)
MAX_EFFECT 3.628117914
  PXC50: < 4
MAX_EFFECT 16.82242991
  PXC50: < 4

## Cc1sc2nc(C(F)(F)F)nc(N3CCCN(C)CC3)c2c1C
MAX_EFFECT 3.916449086
  PXC50: < 4
MAX_EFFECT 8.877284595
  PXC50: < 4

## CNc1nc(CN2CCOCC2)nc2sc3c(c12)CCC(C)C3 (stereo not given)
MAX_EFFECT 4.668304668
  PXC50: < 4
MAX_EFFECT 7.035175879
  PXC50: < 4

## COc1cccc(-c2cc(C(F)(F)F)nc(N3CCCC3)n2)c1
MAX_EFFECT 5.303030303
  PXC50: < 4
MAX_EFFECT 7.142857143
  PXC50: < 4

## NC(=O)C1CN(c2nc(C3CC3)nc3sc4c(c23)CCCC4)CCO1 (stereo not given)
MAX_EFFECT 5.699481865
  PXC50: < 4
MAX_EFFECT 7.446808511
  PXC50: < 4

## O=C(NCC1(O)CCC(F)(F)CC1)c1cc(=O)c2cc(O)ccc2o1
MAX_EFFECT 6.858054226
  PXC50: < 4
MAX_EFFECT 7.869481766
  PXC50: < 4

## Cc1ccc(-c2ncc(CNc3cnccc3CO)s2)cc1
MAX_EFFECT 7.042253521
  PXC50: < 4
MAX_EFFECT 10.18518519
  PXC50: < 4

## Cc1c(-c2cc(C(F)(F)F)nc(N3CCC(N)CC3)n2)cnn1C
MAX_EFFECT 7.485604607
  PXC50: < 4
MAX_EFFECT 8.133971292
  PXC50: < 4

## CC(C)C[C@H](N)COc1ccccc1N1CCCC1=O
MAX_EFFECT 8.074534161
  PXC50: < 4
MAX_EFFECT 13.85927505
  PXC50: < 4

## Cc1nc(NCCN2CCNC2=O)c2ccsc2n1
MAX_EFFECT 8.533333333
  PXC50: < 4
MAX_EFFECT 11.11111111
  PXC50: < 4

## OB1OC(CN2CCOCC2)c2ccccc21 (stereo not given)
MAX_EFFECT 9.245283019
  PXC50: < 4
MAX_EFFECT 9.589041096
  PXC50: < 4

## Cc1nc(NCc2noc(C3CCCO3)n2)c2ccsc2n1 (stereo not given)
MAX_EFFECT 9.660574413
  PXC50: < 4
MAX_EFFECT 12.53263708
  PXC50: < 4
